In one assay the test system is AKT2. As to conditions: concentration: 1 μM,replicates: in singlicate; n = 1.
Take `OCCn1cc(-c2cnc3nnn(Cc4ccc5ncccc5c4)c3n2)cn1`: the “%Inh” value came to 0%.
The same measure, in the same setting: in the case of `CCN1CCN(CCCC(=O)Nc2n[nH]c3nc(-c4ccc(O)cc4)c(Br)cc23)CC1` [SB-731579] it was 0%.
Regarding `C[C@@H]1CNc2c(sc3ccc4nc(-c5ccncc5)ccc4c23)C(=O)N1`, the “%Inh” value is 18%.
Take `COc1cccc(CNC(=O)NC2CCN(c3ccnc(Nc4cc(OC)c(OC)c(OC)c4)n3)C2)c1` (centres unmarked) [GSK1379765]: the “%Inh” value amounted to 17%.
Same read-out and setting: the same measure for `CCn1c(-c2nonc2N)nc2cncc(CNC3CCNCC3)c21.Cl` [SB-747651]: 51%.
Still for that read-out and setting: in the case of `O=C(NCC1CC1)c1ccc(-c2cc(C(=O)NC3CC3)ccc2F)cc1` [GW810445] it was 0%; in that of `COc1cccc(OC)c1C(=O)Nc1cccc(-c2nn3ccccc3c2-c2ccnc(Nc3cccc(F)c3)n2)c1` [GSK361065], 0%.
In the case of `Cn1cc(-c2cccc3c(N)c(C(N)=O)nnc23)cn1`, the “%Inh” value stood at 0%.
On the same count and under the same terms, in the case of `CC(C)S(=O)(=O)N1CCN(Cc2ccc3c(c2)nc(NC(=O)c2ccsc2)n3C[C@H](O)c2ccccc2)CC1` [GW635815] it was 16%; in that of `Cc1ccc(CC(=O)N2CCc3cc(-c4cn(C)c5ncnc(N)c45)ccc32)cc1` [GSK2634758], 1%.
Regarding `CCn1c(-c2nonc2N)nc2cncc(Br)c21` [SB-738004], the “%Inh” value stood at 13%.
As to `O=C(Nc1ccccc1)c1cccc(Oc2ccc3nccn3n2)c1`, the “%Inh” value was determined as 0%.
On the same count and under the same terms, in the case of `COC(=O)Nc1nc2cc(Oc3ccc(NC(=O)Nc4cc(C(F)(F)F)ccc4Cl)cc3)ccc2[nH]1.Cl` [GW697465] it was 0%; in that of `O=C1NCCc2[nH]c(-c3ccncc3)cc21`, 0%; in that of `CNC(=O)c1ccccc1Nc1nc(Nc2cccc(CS(C)(=O)=O)c2)ncc1C.O=CO` [GSK1520489], 0%.
In the case of `O=C(Nc1cccc(Oc2ccc3nccn3n2)c1)Nc1cccc(C(F)(F)F)c1`, the “%Inh” value is 0%.
On to `COc1ccc(Nc2nccc(N3CCC(NC(=O)c4cccc(C#N)c4)C3)n2)cc1` (centres unmarked) [GSK1379730], for which the “%Inh” value came to 0%.
Turning to `COc1cc2nccc(Nc3ccc(Oc4ccccc4)cc3)c2cc1OC.Cl` [GI261656], the “%Inh” value was 0%.
For `C[C@@H](Oc1cc(-n2cnc3ccc(-c4ccncc4)cc32)sc1C(N)=O)c1ccccc1Cl` [GSK483724], the “%Inh” value was found to be 22%.
Still for that read-out and setting: the same measure for `CC(=O)Nc1ccc(-c2cc3ncnc(SCC(=O)O)c3s2)cc1`: 28%.
Consider `NC(=O)c1ccc(-c2cc3ncnc(SCC(=O)O)c3s2)cc1`, for which the “%Inh” value stood at 0%.
Still for that read-out and setting: the same measure for `COc1cc(Nc2nccc(N3CCC(NC(=O)c4cccc(C#N)c4)C3)n2)cc(OC)c1OC` (centres unmarked) [GSK1379751]: 0%; for `Cn1ccc2ncnc(Oc3ccc(NC(=O)Nc4cc(C(C)(C)C)on4)c(Cl)c3)c21`: 0%; for `Cn1ccc2ncnc(Oc3ccc(NC(=O)Nc4cccc(C(F)(F)F)c4)c(F)c3)c21`: 0%.
Regarding `CC(=O)Nc1nc2cnc(Nc3cc(NC(=O)c4cccc(CC(C)(C)C#N)c4)ccc3C)nc2s1`, the “%Inh” value was found to be 5%.
Turning to `c1ccc(Oc2ccc(Nc3ccnc4ccc(-c5ccccn5)cc34)cc2)cc1` [GW407034], the “%Inh” value came to 17%.
On the same count and under the same terms, in the case of `COC(=O)c1cccc(NC(=O)NC2CCN(c3ccnc(Nc4cc(OC)c(OC)c(OC)c4)n3)C2)c1` (centres unmarked) [GSK1379767] it was 0%; in that of `Cc1cccc(-c2nc(Nc3ccncc3)c3sccc3n2)n1` [GW869641], 0%.
Same read-out and setting: in the case of `CC(=O)c1c(-c2ccncc2)[nH]c(-c2ccncc2)c1C` [GW493036] it was 1%; in that of `Cc1nnc(-c2ccc3occ(-c4ccc(S(C)=O)cc4)c3n2)o1` (centres unmarked), 17%; in that of `Cc1ccc2c(-c3ccnc(Nc4ccc(C(F)(F)F)cc4)n3)cnn2n1` [GW819776], 0%.
Still for that read-out and setting: in the case of `Cn1ccc2ncnc(Oc3ccc(NC(=O)Nc4cncc(C(F)(F)F)c4)c(Cl)c3)c21` it was 13%; in that of `Cl.Nc1n[nH]c2cc(-c3ccccn3)ccc12` [GSK2189892], 0%; in that of `C[C@@H](Oc1cc(-n2cnc3cc(-c4cnn(C)c4)ccc32)sc1C(N)=O)c1ccccc1Cl` [GSK580432], 0%.
Regarding `CN1CCN(CCCNc2nccc(-c3c(-c4ccc(F)cc4)nn4cc(C(N)=O)ccc34)n2)CC1` [GW622475], the “%Inh” value amounted to 12%.
Turning to `O=C(Nc1n[nH]c2cc(-c3ccco3)ccc12)C1CC1` [SB-737447], the “%Inh” value is recorded as 0%.
Consider `NC(=O)Nc1sc(-c2ccc(F)cc2)cc1C(N)=O` [GW789449], for which the “%Inh” value was 0%.

Another assay concerns AKT3. The conditions noted are these: concentration: 1 μM,replicates: in singlicate; n = 1.
On to `OCCn1cc(-c2cnc3nnn(Cc4ccc5ncccc5c4)c3n2)cn1`, for which the “%Inh” value was determined as 45%.
On the same count and under the same terms, in the case of `CCN1CCN(CCCC(=O)Nc2n[nH]c3nc(-c4ccc(O)cc4)c(Br)cc23)CC1` [SB-731579] it was 0%.
On the same count and under the same terms, the same measure for `C[C@@H]1CNc2c(sc3ccc4nc(-c5ccncc5)ccc4c23)C(=O)N1`: 22%; for `COc1cccc(CNC(=O)NC2CCN(c3ccnc(Nc4cc(OC)c(OC)c(OC)c4)n3)C2)c1` (centres unmarked) [GSK1379765]: 0%; for `CCn1c(-c2nonc2N)nc2cncc(CNC3CCNCC3)c21.Cl` [SB-747651]: 66%.
With `O=C(NCC1CC1)c1ccc(-c2cc(C(=O)NC3CC3)ccc2F)cc1` [GW810445], the “%Inh” value amounted to 0%.
The same measure, in the same setting: in the case of `COc1cccc(OC)c1C(=O)Nc1cccc(-c2nn3ccccc3c2-c2ccnc(Nc3cccc(F)c3)n2)c1` [GSK361065] it was 0%; in that of `Cn1cc(-c2cccc3c(N)c(C(N)=O)nnc23)cn1`, 15%; in that of `CC(C)S(=O)(=O)N1CCN(Cc2ccc3c(c2)nc(NC(=O)c2ccsc2)n3C[C@H](O)c2ccccc2)CC1` [GW635815], 0%.
Regarding `Cc1ccc(CC(=O)N2CCc3cc(-c4cn(C)c5ncnc(N)c45)ccc32)cc1` [GSK2634758], the “%Inh” value stood at 30%.
On the same count and under the same terms, the same measure for `CCn1c(-c2nonc2N)nc2cncc(Br)c21` [SB-738004]: 0%; for `O=C(Nc1ccccc1)c1cccc(Oc2ccc3nccn3n2)c1`: 0%; for `COC(=O)Nc1nc2cc(Oc3ccc(NC(=O)Nc4cc(C(F)(F)F)ccc4Cl)cc3)ccc2[nH]1.Cl` [GW697465]: 0%.
The same measure, in the same setting: the same measure for `O=C1NCCc2[nH]c(-c3ccncc3)cc21`: 0%; for `CNC(=O)c1ccccc1Nc1nc(Nc2cccc(CS(C)(=O)=O)c2)ncc1C.O=CO` [GSK1520489]: 0%; for `O=C(Nc1cccc(Oc2ccc3nccn3n2)c1)Nc1cccc(C(F)(F)F)c1`: 7%.
With `COc1ccc(Nc2nccc(N3CCC(NC(=O)c4cccc(C#N)c4)C3)n2)cc1` (centres unmarked) [GSK1379730], the “%Inh” value was determined as 0%.
On to `COc1cc2nccc(Nc3ccc(Oc4ccccc4)cc3)c2cc1OC.Cl` [GI261656], for which the “%Inh” value came out at 0%.
The same measure, in the same setting: the same measure for `C[C@@H](Oc1cc(-n2cnc3ccc(-c4ccncc4)cc32)sc1C(N)=O)c1ccccc1Cl` [GSK483724]: 0%.
On the same count and under the same terms, the same measure for `CC(=O)Nc1ccc(-c2cc3ncnc(SCC(=O)O)c3s2)cc1`: 16%; for `NC(=O)c1ccc(-c2cc3ncnc(SCC(=O)O)c3s2)cc1`: 0%.
`COc1cc(Nc2nccc(N3CCC(NC(=O)c4cccc(C#N)c4)C3)n2)cc(OC)c1OC` (centres unmarked) [GSK1379751]: the “%Inh” value was found to be 0%.
On the same count and under the same terms, in the case of `Cn1ccc2ncnc(Oc3ccc(NC(=O)Nc4cc(C(C)(C)C)on4)c(Cl)c3)c21` it was 0%; in that of `Cn1ccc2ncnc(Oc3ccc(NC(=O)Nc4cccc(C(F)(F)F)c4)c(F)c3)c21`, 0%.
For the molecule `CC(=O)Nc1nc2cnc(Nc3cc(NC(=O)c4cccc(CC(C)(C)C#N)c4)ccc3C)nc2s1`, the “%Inh” value turned out to be 0%.
Still for that read-out and setting: the same measure for `c1ccc(Oc2ccc(Nc3ccnc4ccc(-c5ccccn5)cc34)cc2)cc1` [GW407034]: 0%.
The same measure, in the same setting: in the case of `COC(=O)c1cccc(NC(=O)NC2CCN(c3ccnc(Nc4cc(OC)c(OC)c(OC)c4)n3)C2)c1` (centres unmarked) [GSK1379767] it was 0%.
For `Cc1cccc(-c2nc(Nc3ccncc3)c3sccc3n2)n1` [GW869641], the “%Inh” value worked out at 3%.
On the same count and under the same terms, the same measure for `CC(=O)c1c(-c2ccncc2)[nH]c(-c2ccncc2)c1C` [GW493036]: 28%.
The same measure, in the same setting: in the case of `Cc1nnc(-c2ccc3occ(-c4ccc(S(C)=O)cc4)c3n2)o1` (centres unmarked) it was 0%; in that of `Cc1ccc2c(-c3ccnc(Nc4ccc(C(F)(F)F)cc4)n3)cnn2n1` [GW819776], 0%; in that of `Cn1ccc2ncnc(Oc3ccc(NC(=O)Nc4cncc(C(F)(F)F)c4)c(Cl)c3)c21`, 0%.
On the same count and under the same terms, in the case of `Cl.Nc1n[nH]c2cc(-c3ccccn3)ccc12` [GSK2189892] it was 0%; in that of `C[C@@H](Oc1cc(-n2cnc3cc(-c4cnn(C)c4)ccc32)sc1C(N)=O)c1ccccc1Cl` [GSK580432], 0%; in that of `CN1CCN(CCCNc2nccc(-c3c(-c4ccc(F)cc4)nn4cc(C(N)=O)ccc34)n2)CC1` [GW622475], 0%.
For the molecule `O=C(Nc1n[nH]c2cc(-c3ccco3)ccc12)C1CC1` [SB-737447], the “%Inh” value turned out to be 0%.
On the same count and under the same terms, the same measure for `NC(=O)Nc1sc(-c2ccc(F)cc2)cc1C(N)=O` [GW789449]: 0%.
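Note: KINOMEscan kinase panel screen.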
